# ASM inhibitor: inhibitors of human secretory acid sphingomyelinase | P17405 | Potency, µM (titrated, usually from 57.5 µM), without a hit: at the top dose activity change, negative = inhibition, hits mostly inhibitors | placental ASM, HMU-PC fluorogenic substrate, 60 min | AID 504937 | 0.006% of 340,000 active
#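 Steps: dispense placental human ASM, pin compound, wait 10 min at room temperature, add HMU-PC0 substrate at 9 uM final, incubate 60 min at 37 °C, add stop solution raising pH to 10, read fluorescence.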
# VDR inhibitor: vitamin D3 receptor (human) inhibition; AID 504847; Potency, µM, without a hit: max response, negative = inhibition, most hits filed as inhibitors; 0.93% of 400,000 active; VDR-SRC2-3 peptide fluorescence polarization, 2 h; P11473; also: % is scaled to controls: 0 for no effect and ±100 for the full control effect
#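 Inhibition of the VDR/SRC2-3 peptide interaction is quantified by fluorescence polarization. Compounds (23 nl, pintool) incubate with the reagents for 2 hours at ambient room temperature.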
# TDP1 inh: TDP1 (human) enzyme inhibition; 0.28% of 350,000 active; Q9NUW8; recombinant TDP1, AlphaScreen DNA substrate cleavage; Potency, µM (doses to about 130 µM), inactives show at the highest dose activity change, negative = inhibition, hits mostly inhibitors; also: % is scaled to controls: 0 for no effect and ±100 for the full control effect; nearly all actives have a fitted effect of over 40% in size
#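 E. coli-derived human Tdp1, 1 nM final. Cpd preinc 15 min RT; substrate 15 nM final, 5 min RT; AS bead mix 10 ug/ml final, 10 min RT. Signal loss = tyrosine-FITC cleavage. No-enzyme wells = max signal.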
# Tb PFK inh: T. brucei PFK enzyme inhibition. T. brucei PFK, ADP-Glo luminescence. O15648. Potency, µM (highest dose often 57.5 µM), without a hit: at the highest dose activity, negative = inhibition, actives largely listed as inhibitors. AID 485367. 0.17% of 330,000 active;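 also: 0% = uninhibited 1x PFK enzyme wells and -100% = no-enzyme wells; nearly all actives have a fitted effect of over 60% in size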
# Target sequence (O15648 whole entry, looked up): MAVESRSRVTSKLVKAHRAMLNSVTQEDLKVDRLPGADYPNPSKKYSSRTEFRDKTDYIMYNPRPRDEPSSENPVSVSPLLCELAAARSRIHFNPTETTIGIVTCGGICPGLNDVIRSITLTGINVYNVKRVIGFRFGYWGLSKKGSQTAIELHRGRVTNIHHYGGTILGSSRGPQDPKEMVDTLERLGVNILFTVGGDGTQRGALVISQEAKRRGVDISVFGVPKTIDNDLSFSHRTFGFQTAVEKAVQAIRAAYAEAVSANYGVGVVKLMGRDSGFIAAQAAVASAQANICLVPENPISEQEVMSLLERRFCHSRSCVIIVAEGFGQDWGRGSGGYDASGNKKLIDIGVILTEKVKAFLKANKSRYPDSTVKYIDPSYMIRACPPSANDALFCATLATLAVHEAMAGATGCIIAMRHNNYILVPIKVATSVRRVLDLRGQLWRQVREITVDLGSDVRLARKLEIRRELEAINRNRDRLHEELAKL
#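 ADP-Glo luminescence quantified ADP after 45 min at room temperature, with 1.25 nM T. brucei PFK, 0.1 mM ATP and 0.5 mM fructose-6-phosphate in pH 8.0 TEA buffer. qHTS titrations up to 57 µM; curves classified by quality.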
# PLK1 PBD block: inhibitors of human PLK1 polo-box domain binding. P53350. Plk1 PBD binding of FITC phosphopeptide, fluorescence polarization. Potency, µM, for the others: max response, negative = inhibition, hits mostly inhibitors. 2.8% of 360,000 active; also: series mostly up to about 57 µM; % is scaled to controls: 0 for no effect and ±100 for the full control effect; nearly all actives have a fitted effect of over 65% in size
# Pin1 inhibitor: inhibitors of human Pin1; Q13526; Pin1 FP peptide displacement, HiFluor488, 10 min; Potency, µM (titrated, usually from 115 µM), for inactives: at the highest dose activity, negative = inhibition, actives largely listed as inhibitors; 0.009% of 390,000 active; AID 504891; active = well fitted inhibition curve with a large enough effect in the polarisation, with a control signal flat, not every such curve was filed as active; inconclusive = small, poorly fitted or top-dose-only effect, or effect the other way, or a change in a side signal; inactive = no such curve, though single readings can be large or run the other way; the % refers to the polarisation; also: % is scaled to controls: 0 for no effect and ±100 for the full control effect
# Target sequence (Q13526 whole entry, looked up): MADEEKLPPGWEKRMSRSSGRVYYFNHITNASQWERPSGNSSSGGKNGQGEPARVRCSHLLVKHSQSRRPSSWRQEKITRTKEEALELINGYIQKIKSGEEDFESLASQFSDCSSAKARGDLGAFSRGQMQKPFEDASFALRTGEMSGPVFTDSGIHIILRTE
# Starred values were filed as active, the others as inactive; i = inactive; ? = inconclusive; . = no result given; [ ] = another dose, or the depositor's remark. Rows were chosen to be rich in hits. Some 3.1% of all compounds tested hit in one or more screens of this group. Unless noted, calls follow the shape of the dose curve; as a rule, active = well fitted curve in the direction sought with a large enough effect; inconclusive = small, poorly fitted or top-dose-only effect, or another doubt; inactive = no such curve, though single readings can be large; an effect the other way counts as inactive or inconclusive. Potency is read from the fitted curve at half-maximal effect.
SMILES,ASM inhibitor,VDR inhibitor,TDP1 inh,Tb PFK inh,PLK1 PBD block,Pin1 inhibitor
CC(=O)N1c2c(cc(Br)cc2S(=O)(=O)N2CCN(c3ccccc3)CC2)CC1C (stereo unspecified),.,5.3%,11.8%,.,.,4.2%
Cc1ccc(NC(=O)C2CCCN2S(=O)(=O)c2cccc3nsnc23)cc1Cl (stereo unspecified),.,4.1%,8.1%,.,.,4.4%
[O-]c1n[n+](-c2ccc(Cl)cc2Cl)cc2ccccc12,2.0%,12.0%,5.5%,-2.4%,-9.6%,7.4%
CCCCCCc1cc2cc(C(=O)NC)c(=N)oc2cc1O,i,-2.0%,0.0%,0.9%,3.36µM*,?
O=S(=O)(Nc1cccnc1)c1cccc(C(F)(F)F)c1,6.1%,-23.6%,4.4%,-9.4%,-5.5%,-1.4%
CCn1c(C)nc2cc(C(=O)NN=Cc3ccc([N+](=O)[O-])cc3)ccc21,-3.4%,19.9%,44.7µM*,-0.1%,-4.2%,-4.7%
CC(=O)c1cccc(N2Cc3ccccc3C2=NC(=O)CCl)c1,7.9%,-29.8%,-2.6%,-4.4%,13.4µM*,-1.7%
COc1ccc(/C=C/C(=O)c2ccc3c(c2)OCCO3)cc1[N+](=O)[O-],-0.9%,-26.6%,7.1%,0.6%,-15.6%,9.6%
C/C(=N\NC(=O)c1ccc(Cn2cc([N+](=O)[O-])cn2)o1)c1cccc(NC(=O)c2cccnc2)c1,-1.9%,-10.1%,2.5%,-13.1%,-4.9%,-0.4%
COc1cccc(NC(=O)CCc2nnc3ccc(N4CCN(c5cccc(OC)c5)CC4)nn23)c1,-0.4%,?,2.2%,1.0%,5.97µM*,3.2%
CC(=O)Nc1ccc(SCc2c(C)noc2C)cc1,-0.3%,-12.5%,.,-4.1%,21.2µM*,-2.3%
O=C(/C=C/c1ccccc1)c1cc(Br)ccc(=O)c1O,-1.0%,22.4µM*,.,-5.8%,26.7µM*,?
CCN(CCCNC(=O)CCc1nc(-c2ccc(C)cc2)no1)c1cccc(C)c1,-2.2%,-15.2%,4.2%,3.1%,23.8µM*,-5.4%
CCOC(=O)CSC1=C(C#N)C(c2ccc(Cl)cc2)C(C(=O)OC)C(=O)N1 (stereo unspecified),-0.7%,-8.1%,-6.8%,22.1%,23.8µM*,0.3%
N#Cc1cc(C#N)c(SCC(=O)N2CC(=O)Nc3ccccc32)nc1N,-0.7%,6.4%,-5.9%,7.3%,-4.4%,5.7%
C=CCOc1c(Br)cc(/C=N/O)cc1OCC,-1.3%,-16.8%,2.8%,-0.7%,29.9µM*,-1.5%
CCCOc1ccccc1C(=O)N(Cc1ccco1)C1CCS(=O)(=O)C1 (stereo unspecified),2.7%,-10.8%,6.8%,-1.1%,29.9µM*,-3.5%
CC1CCN(c2nn3c(=O)c(C(=O)NCCc4ccccc4)cnc3s2)CC1,.,2.1%,-5.3%,.,.,0.1%
Cc1ccc(NC(=O)COC(=O)C2CC3C=CC2C3)cc1S(=O)(=O)N1CCCCC1 (stereo unspecified),-0.6%,-21.0%,1.4%,7.4%,21.2µM*,6.0%
NC(=O)C1CCN(c2ncc(-c3cccc(F)c3)s2)CC1,.,.,.,.,.,-2.9%
O=C(Nc1nc(-c2ccccn2)cs1)c1ccc2c(c1)OCCO2,-1.4%,-6.1%,.,10.0%,5.5%,44.9%
C[Si](C)(C/C=C/CC[C@H](O)C1=CCCCC1=O)c1ccccc1,.,-1.9%,8.1%,.,.,.
CC(O)CSc1nc2c(c(=O)[nH]c(=O)n2C)n1CC(O)COc1ccccc1 (stereo unspecified),0.6%,?,0.0%,-6.8%,26.7µM*,-6.0%
CCOC(=O)c1c(C)n(-c2ccc(OC)cc2)c2ccc(O)c(CN(C)C)c12,-1.1%,-12.4%,.,1.2%,29.9µM*,1.1%
CC(C)Sc1nc2c(c(=O)[nH]c(=O)n2C)n1CC(O)COc1ccccc1 (stereo unspecified),-0.9%,3.4%,0.0%,0.9%,23.8µM*,-1.5%
SMILES,ASM inhibitor,VDR inhibitor,TDP1 inh,Tb PFK inh,PLK1 PBD block,Pin1 inhibitor
COC(=O)c1ccc(NC(=O)c2ccccc2N(C)S(=O)(=O)c2ccccc2)cc1,-3.2%,-10.4%,1.1%,-5.1%,23.8µM*,-7.2%
CCOC(=O)c1ccccc1NC(=O)CSc1ccc(-c2sc(-c3ccccc3)nc2C)nn1,.,4.8%,-10.3%,.,.,5.8%
COc1cc(SC)ccc1C(=O)N1CCN(c2ccccc2OC)CC1,9.9%,-10.6%,-5.1%,1.4%,-15.1%,-2.6%
COc1ccccc1-c1nn2c(-c3cc(C)[nH]n3)nnc2s1,.,-4.9%,8.1%,.,.,18.2%
C=CCOc1ccc(/C=C2\C(=N)N3N=C(S(=O)(=O)CC)SC3=NC2=O)cc1OC,-29.4%,-11.3%,1.2%,8.4%,-22.9%,-3.8%
O=C(CSc1nc2ccccc2c(=O)n1-c1ccccc1)NC(=O)CN1CCCC1=O,1.7%,1.7%,22.4µM*,-24.8%,-5.0%,-0.2%
COc1ccc(CNC(=O)c2sc(=S)n(-c3ccccc3)c2N)cc1,-3.2%,2.2%,1.3%,-13.9%,13.4µM*,11.9%
O=S(=O)(c1ccc(Br)cc1)N1CCN(S(=O)(=O)c2ccc3c(c2)OCCO3)CC1,.,.,.,.,.,-1.0%
Fc1cccc(Cc2c(-c3ccco3)nc3c(Cl)cc(C(F)(F)F)cn23)c1,.,.,.,.,11.9µM*,.
COc1ccc(/C=N/n2c(COc3ccccc3)n[nH]c2=S)cc1OC,-3.9%,-5.8%,.,-1.2%,18.9µM*,0.7%
O=C(NCC(=O)N1CCCCCC1)c1ccc(Cl)cc1,1.3%,?,3.1%,0.1%,6.7µM*,3.5%
Cc1ccc(Cn2c(=S)[nH]c3ccc(N4CCOCC4)cc3c2=O)o1,9.6%,17.8µM*,.,-10.4%,21.2µM*,?
S=C(NCc1ccccc1)NCc1ccco1,4.7%,-18.6%,5.2%[56.1 µM],0.8%,?,-5.0%
O=C(NCCO)C(=O)Nc1cc2c3c(c1)CC(=O)N3CCC2,7.0%,-13.0%,4.5%,3.9%,-17.2%,?
CCCOc1ccc(Br)cc1CSC(=N)N,2.2%,-6.7%,2.8%,-0.1%,29.9µM*,-2.7%
CCC(=O)Nc1cccc(NC(=S)NC(=O)c2cc3ccccc3o2)c1,-0.8%,-29.8%,1.2%,4.8%,26.7µM*,6.5%
N#Cc1nc(Nc2cc(F)cc(F)c2)c2ncn(C3CCCC3)c2n1,.,.,0.0%,.,.,20.6%
O=C(NNC(=O)c1cccs1)c1ccc(Cl)nc1,1.0%,-11.2%,89.1µM*,-4.7%,-3.4%,-1.1%
Cc1ccc(S(=O)(=O)Nc2c(C(=O)O)[nH]c3ccccc23)c(C)c1,6.0%,-22.1%,8.1%,1.4%,26.7µM*,?
CC(=O)Nc1ccc(NC(=O)c2nc(S(=O)(=O)Cc3ccc(F)cc3)ncc2Cl)cc1,.,?,7.0%,.,.,-0.9%
O=C(C#Cc1ccccc1)c1ccco1,-1.3%,22.4µM*,10.5%,-10.2%,3.36µM*,2.4%
CC(=O)c1ccc(N2C(=NC(=O)COc3ccccc3)SC3CS(=O)(=O)CC32)cc1 (stereo unspecified),5.4%,5.1%,3.6%,1.2%,3.4%,?

# Bioassay records from PubChem BioAssay.
